In the library only some 8% were active in any assay of this set; here they are far more common.
FMDV inh: blocks foot and mouth disease virus; FMDV antiviral cell-based qHTS; Potency, µM (doses to about 57.9 µM), actives largely listed as inhibitors; AID 1159524; 410,000 tested, 1.2% active; calls by dose curve; tested in HEK293T cells; further: read-out not given here; nearly all actives have a fitted effect of over 45% in size
HCV inh: HCV inhibition; 340,000 tested, 3.4% active; Potency, µM (series often up to 41.8 µM), most hits filed as inhibitors; Huh7.5.1 HCVcc-Cre infection, luciferase reporter, 44 h; active means well fitted inhibition curve with a large enough effect; inconclusive means small, poorly fitted or top-dose-only effect, or another doubt; inactive means no such curve, though single readings can be large or run the other way
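Compounds are dispensed onto cells plated 4 h earlier at 1,000 per well, with HCVcc-Cre virus (about 0.5 moi) added next. Following 44 h of culture, luminescent signal is measured for 15 sec after 15 min with substrate at room temperature.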
HCMV inh: human cytomegalovirus inhibition; activity change, negative = inhibition, % at 57.5 µM; 410,000 tested, 4.5% active; HFF cells, HCMV-luciferase reporter, 72 h; active compounds read low; in the data active means activity change below about -60%; inconclusive means no clear call, values can overlap the other calls; inactive means above about -39%
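HFF cells seeded 16 h at 37C, treated with compounds, infected with luciferase-reporter HCMV at MOI 1 PFU/cell; luciferase read at 72 h post infection, normalized to buffer-only and Salinomycin controls.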
Lassa entry inh: Lassa virus entry inhibition. 300,000 tested, 1.2% active. Lassa virus pseudotype entry inhibition, cell reporter. Potency, µM (titrated, usually from 37.9 µM), hits mostly inhibitors; calls by dose curve; tested in HEK293 cells; further: nearly all actives have a fitted effect of over 50% in size
SARS PLP yeast: inhibitors of SARS-CoV papain-like protease in yeast; S. cerevisiae expressing SARS-CoV PLpro, growth rescue; Potency, µM (doses to about 32.9 µM), usual class: activators; 330,000 tested, 0.19% active; calls by dose curve; further: nearly all actives have a fitted effect of over 55% in size
MARV entry inh: Marburg virus entry inhibition | Marburg virus pseudotyped entry inhibition, cell reporter | Potency, µM (highest dose often 37.8 µM), hits mostly inhibitors | 300,000 tested, 1.8% active | AID 540276; calls by dose curve; tested in HEK293 cells
Large screens that a line does not name were inactive; ! = repeats disagree.

Cc1cccn2c(=O)c3cc(C(=O)NC(C)c4ccccc4)c(=N)n(CCOCCO)c3nc12 (stereo not given)	MARV entry inh inconclusive (no result: HCV inh, SARS PLP yeast)
O=C(Nc1ccc(Cl)c(S(=O)(=O)N2CCOCC2)c1)c1ccc2c(c1)OCCO2	HCV inh 10µM, HCMV inh -62, Lassa entry inh inconclusive, MARV entry inh inconclusive
CCN(CC)c1ccc(NC(=O)CSc2nc(C3CC3)nc3ccccc23)cc1C	HCV inh inconclusive, HCMV inh inconclusive, Lassa entry inh inconclusive, MARV entry inh 4.5µM
COc1ccc(C(C)(C)C)cc1N1C(=O)[C@@H]2CSCCS(=O)(=O)N2C1=O	none (no result: FMDV inh, HCV inh, Lassa entry inh, SARS PLP yeast, MARV entry inh)
O=c1c2c([nH]c3ccccc13)CCCCC2	none
CCOc1ccc(C(=O)C2CCN(CC(=O)Nc3ccccc3N3CCOCC3)CC2)cc1	HCV inh inconclusive, HCMV inh inconclusive, Lassa entry inh 18µM, MARV entry inh inconclusive
CCOc1ccc(-n2nc3ccc(NC(=O)CC)cc3n2)cc1	HCV inh inconclusive, Lassa entry inh inconclusive
CN(C)CCSc1nc(O)c(-c2ccccc2)c(=O)n1-c1ccccc1	none
Oc1ccc(/C=N/Nc2cc(N3CCCC3)nc(N3CCCC3)n2)cc1	HCV inh inconclusive, HCMV inh inconclusive, MARV entry inh inconclusive (no result: FMDV inh)
CCOC(=O)C1=C(C)NC2=C(C(=O)CCC2)C1c1cn(Cc2ccc(Cl)cc2Cl)nc1-c1ccccc1 (stereo not given)	HCV inh inconclusive, HCMV inh -90, MARV entry inh inconclusive
C=C1C(=O)O[C@@H]2C[C@@H](C)[C@@H]3C=CC(=O)[C@@]3(C)[C@@H](OC(C)=O)[C@H]12	FMDV inh 3.2µM, HCV inh 2.8µM, HCMV inh -99 (no result: Lassa entry inh, MARV entry inh)
COC(=O)c1ccccc1NC(=O)c1ccc2nc(Cc3ccccc3)oc2c1	none (no result: HCV inh, SARS PLP yeast, MARV entry inh)
CCOCCCn1c(=N)c(C(=O)NC(C)c2ccccc2)cc2c(=O)n3cccc(C)c3nc21 (stereo not given)	FMDV inh inconclusive, HCMV inh -73, MARV entry inh inconclusive (no result: HCV inh, SARS PLP yeast)
COc1ccccc1-c1ccc(Nc2cccc(C(C)=O)c2)nn1	HCV inh 7.9µM
COc1ccccc1-c1nc(C(=O)NCC2CCCO2)cc2c1[nH]c1ccccc12 (stereo not given)	HCV inh inconclusive (no result: HCMV inh, Lassa entry inh, MARV entry inh)
COc1ccc(-n2c(=S)[nH]c3cc(C(=O)Nc4ccccc4OC)ccc3c2=O)cc1	none (no result: FMDV inh)
CC(=O)c1ccccc1NC(C(=O)NC(C)(C)CC(C)(C)C)C1CC1 (stereo not given)	none (no result: FMDV inh, HCV inh, Lassa entry inh, SARS PLP yeast, MARV entry inh)
COc1ccc(C2C=C(c3ccccc3)Nc3nc(NC(=O)/C=C/c4ccc(F)cc4)nn32)cc1 (stereo not given)	none (no result: HCV inh, SARS PLP yeast)
O=C(NC1CC1)c1cccc(NC(=O)C2CC2)c1	HCMV inh -81 (no result: Lassa entry inh, SARS PLP yeast, MARV entry inh)
CCOc1ccc(CNC(=O)C2CCN(c3nc4ccccc4nc3C(F)(F)F)CC2)cc1OC	none (no result: HCV inh, SARS PLP yeast, MARV entry inh)
COc1ccccc1NC(=S)NCC1CCCCC1	HCV inh inconclusive, HCMV inh -66
COc1ccc(CNc2oc(COc3ccccc3)nc2C#N)cc1	HCV inh inconclusive, Lassa entry inh inconclusive
C=CCOC(=O)c1[nH]c2c(c1C)C(=O)CC(c1cc(OC)c(OC)c(OC)c1)C2 (stereo not given)	FMDV inh 11.2µM, HCV inh inconclusive, Lassa entry inh inconclusive, MARV entry inh inconclusive (no result: HCMV inh)
O=C(Nc1ccc(Cl)cn1)c1cccc(F)c1	HCV inh inconclusive, MARV entry inh inconclusive
CN1CCN(c2cc(-c3ccccc3C(F)(F)F)ncn2)CC1	none (no result: HCV inh, HCMV inh, Lassa entry inh, SARS PLP yeast, MARV entry inh)
CCN(CC)S(=O)(=O)c1cc(NC(=O)c2ccc(Br)s2)ccc1C	FMDV inh inconclusive, HCV inh 10µM, HCMV inh -83, Lassa entry inh inconclusive, MARV entry inh inconclusive
N#C/C(=C\c1c[nH]c2ccccc12)C(N)=O	none (no result: Lassa entry inh, MARV entry inh)
COc1cc(S(=O)(=O)NCC2(N3CCCCC3)CCCCC2)ccc1NC(C)=O	HCMV inh -98, MARV entry inh inconclusive
CN(c1ccccc1)S(=O)(=O)c1cccc(NC(=O)CSc2nncs2)c1	FMDV inh 10µM, HCV inh inconclusive, Lassa entry inh 10µM, MARV entry inh inconclusive
Cc1cc(C)c(NC(=O)CCCN2CCCC2)c(C)c1	HCMV inh -67.2
COC(=O)c1c(C(=O)OC)c2ccccn2c1C(=O)c1ccc([N+](=O)[O-])cc1	FMDV inh inconclusive, HCMV inh -101.9
COc1ccc(/C=C/C(=O)c2cc(Cl)cc(Cl)c2O)c(OC)c1	HCV inh inconclusive, HCMV inh inconclusive
CC(C)CN1C(=O)N[C@@](NC(=O)c2cccnc2)(C(F)(F)F)C1=O	none (no result: FMDV inh, HCV inh, HCMV inh, Lassa entry inh, SARS PLP yeast)
Cc1c(C(=O)Nc2ccc(F)cc2F)oc2c1-c1nn(Cc3c(F)cccc3Cl)cc1CC2	none (no result: HCV inh, SARS PLP yeast, MARV entry inh)
CCOc1ccc(NC(=O)c2cnn3c2NC(c2cccc(OC)c2)=CC3c2ccccc2)cc1 (stereo not given)	HCMV inh inconclusive, Lassa entry inh inconclusive (no result: HCV inh, SARS PLP yeast, MARV entry inh)
COc1ccc(CNC(=O)c2nn(-c3ccccc3C)nc2CO)cc1	none (no result: HCV inh, SARS PLP yeast)
COc1ccc(-c2noc(-c3ccccc3NC(=O)c3cc(OC)c(OC)c(OC)c3)n2)cc1	FMDV inh inconclusive (no result: HCV inh, SARS PLP yeast)
COc1ccccc1NC(=S)NC1CCCCCCCCCCC1	HCV inh 4.5µM, HCMV inh -61 (no result: Lassa entry inh)
COC(=O)C1=C(C)N(Cc2ccccc2)C(=O)NC1c1ccccc1 (stereo not given)	MARV entry inh inconclusive (no result: FMDV inh, HCV inh, HCMV inh, SARS PLP yeast)
COc1ccc(N=Nc2ccc(O)c3ncccc23)cc1	HCV inh inconclusive, HCMV inh active (no result: Lassa entry inh, MARV entry inh)

Source: PubChem BioAssay (National Center for Advancing Translational Sciences (NCATS))
